Compound activity from PubChem BioAssay.
In the library only some 1.5% were active in any assay of this set; here they are far more common.
ABCB6 inh MLPCN – inhibitors of human ABC transporter ABCB6; Q9NP58; K562-ABCB6 porphyrin accumulation, flow cytometry, 1 h; hits give low values; fluorescence ratio to DMSO, % at 10 µM; actives 0.19% (n = 360,000); AID 602162;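 active = fluorescence ratio to DMSO below 75%, the collection mean minus 3 SD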;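 note: signal is porphyrin accumulated inside mitochondria; 100% equals median channel fluorescence of DMSO control wells; lower ratio means ABCB6 inhibition with less porphyrin fluorescence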
DAGLB inh – blocks human DAGLB lipase activity. Q8NCG7. HEK293T DAGLB membrane lysate, EnzChek fluorogenic substrate. inhibition, % at 5.17 µM. actives 0.059% (n = 340,000); in the data active = inhibition above about 34%;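 note: 0% = enzyme with vehicle and 100% = wells lacking enzyme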
TMEM16A inh – mouse TMEM16A channel inhibition, primary screen. Q8BHY3. AID 588511. actives 1.2% (n = 310,000). normalized B-score (activity score, 25-100; higher = stronger inhibition) at 10 µM. HEK293 TMEM16A/YFP iodide influx fluorescence, ionomycin;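 active = ratio plate-corrected score three or more library SD toward inhibition, starting fluorescence score within five deviations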;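 note: score derived from kinetic fluorescence span divided by baseline fluorescence per well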
hiPSC survival – enhancers of human iPSC single-cell survival | actives 0.044% (n = 360,000) | survival enhancement, % at 20 µM | hiPSC single-cell survival, ATPlite luminescence; 100% = ROCK inhibitor wells, 0% = DMSO; in the data active = survival enhancement above about 18%;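 note: cells exposed to compounds for 16 hours before the ATP read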
ANO1 activ – mouse TMEM16A channel activation, primary screen; AID 623877; B-score at 10 µM; Q8BHY3; HEK293 TMEM16A/YFP-H148Q/I152L, iodide quench fluorescence; hits give low values; actives 0.3% (n = 340,000);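 active = fluorescence-ratio B-score plate-corrected deviation score at least 3 library SD below zero, with starting fluorescence score within 5 deviations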;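 note: channel opened by trigger with iodide after compound preincubation; score built on the fluorescence ratio of max minus min over baseline; more negative score means more quench and so TMEM16A activation or potentiation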
* hit, by the source's call.

For Cc1ccnc(NC(=O)c2cccc(NC(=O)CC3SC(N4CCCCC4)=NC3=O)c2)c1 (stereo unspecified) the results were ABCB6 inh MLPCN 92.0, DAGLB inh -0.9, hiPSC survival 1.8 and ANO1 activ -37.6*.
`CC(=O)Nc1cncc(-c2cnn(CC(C)C)c2)n1` gave ABCB6 inh MLPCN 95.0 and hiPSC survival -3.1.
Cc1ccc(S(=O)(=O)N2CCCCC2)cc1NC(=O)COC(=O)c1cccn1C was read as ABCB6 inh MLPCN 99.0, DAGLB inh -1.1, hiPSC survival -0.3 and ANO1 activ inactive.
Screening COc1ccc(/C=C/C(=O)NCc2cn(C)nc2C)cc1COc1ccc(Cl)cc1Br returned ABCB6 inh MLPCN 98.0, DAGLB inh 1.6, TMEM16A inh 100*, hiPSC survival 2.5 and ANO1 activ inactive.
CCN(CC)S(=O)(=O)c1ccc(/C=C/C(=O)Nc2ccc(Br)cc2F)cc1 was read as ABCB6 inh MLPCN 94.0, DAGLB inh -3.7, TMEM16A inh 100*, hiPSC survival -0.6 and ANO1 activ inactive.
CC1=NN(C(N)=S)C(=O)C1N=Nc1c(Br)cc(Br)cc1Br (stereo unspecified) was read as ABCB6 inh MLPCN 109.0, DAGLB inh 28.2, TMEM16A inh 100*, hiPSC survival -0.7 and ANO1 activ inactive.
Clc1ccc2[nH]c(-c3ccccc3)cc2c1 was read as ABCB6 inh MLPCN 107.0, DAGLB inh -2.4, TMEM16A inh 25*, hiPSC survival -0.6 and ANO1 activ inactive.
Screening Cc1ccc2nc(C3CCN(CC(=O)Nc4ccc5c(c4)OCCO5)CC3)[nH]c2c1 returned ABCB6 inh MLPCN 96.0, DAGLB inh 1.1, TMEM16A inh inactive, hiPSC survival 0.7 and ANO1 activ inactive.
For CCc1ccc(CNC(=O)CCC(=O)n2ncc3cc(C)ccc32)cc1 the results were ABCB6 inh MLPCN 101.0, DAGLB inh -6.9, TMEM16A inh inactive, hiPSC survival 1.0 and ANO1 activ -8.81*.
`O=C(O)c1ccccc1C(=O)c1cccc2c(Br)cccc12` gave ABCB6 inh MLPCN 102.0, DAGLB inh 4.4, hiPSC survival -0.6 and ANO1 activ inactive.
For COc1ccc2cc(C(=O)C3CCCN(C(=O)c4cnccn4)C3)ccc2c1 (stereo unspecified) the results were ABCB6 inh MLPCN 96.0, DAGLB inh -2.0, TMEM16A inh inactive, hiPSC survival -0.3 and ANO1 activ inactive.
Screening CC1(C)CC2CC(C)(CN2S(=O)(=O)c2ccc(C(=O)Nc3cc(S(=O)(=O)N4CCOCC4)ccc3Cl)cc2)C1 (stereo unspecified) returned ABCB6 inh MLPCN 96.0, DAGLB inh -2.2, TMEM16A inh inactive, hiPSC survival -0.6 and ANO1 activ -11.8*.
O=C(c1cccc(S(=O)(=O)N2CCN(c3ccc(F)cc3)CC2)c1)N1CCCC(C(F)(F)F)C1 (stereo unspecified) was read as ABCB6 inh MLPCN 98.0, DAGLB inh -5.6, TMEM16A inh 25*, hiPSC survival -0.6 and ANO1 activ inactive.
For CCC1Cc2[nH]c(=S)[nH]c(=O)c2C(c2ccc(Cl)cc2)O1 (stereo unspecified) the results were ABCB6 inh MLPCN 100.0 and hiPSC survival -0.1.
For CC(C)[C@H](NC(=O)c1ccco1)C(=O)OCC(=O)Nc1cccc(F)c1 the results were ABCB6 inh MLPCN 101.0, DAGLB inh 0.1, TMEM16A inh inactive, hiPSC survival 1.2 and ANO1 activ -40.7*.
For CC(NCC(=O)Nc1ccccc1C(=O)NC1CC1)c1cccc(C(F)(F)F)c1 (stereo unspecified) the results were ABCB6 inh MLPCN 101.0, DAGLB inh -5.2, hiPSC survival -1.5 and ANO1 activ inactive.
For C=C1/C(=C\C=C2/CCC[C@]3(C)[C@@H]([C@H](C)CCCC(C)(C)O)CC[C@@H]23)C[C@@H](O)C[C@@H]1O the results were TMEM16A inh 100*.
`O=C(NC1CC1)c1ccc2nc([C@@H]3O[C@H](CO)[C@H](O)[C@H](O)[C@H]3O)[nH]c2c1` gave ABCB6 inh MLPCN 96.0 and hiPSC survival -0.8.
Screening N#Cc1ccc(OCC(O)CN2CCN(c3ncc(C(F)(F)F)cc3Cl)CC2)cc1 (stereo unspecified) returned ABCB6 inh MLPCN 100.0, DAGLB inh -0.8, TMEM16A inh 25*, hiPSC survival -0.2 and ANO1 activ inactive.
For C=CCn1c(SC(C)C(=O)c2c(N)n(C)c(=O)n(C)c2=O)nnc1-c1ccoc1C (stereo unspecified) the results were ABCB6 inh MLPCN 98.0, DAGLB inh 2.0, hiPSC survival -0.4 and ANO1 activ inactive.
